Data from PubChem BioAssay AID1159580 (chemical genetic matrix, 2015).
The whole screen tested about 5,500 compounds, of which about 2,000 (36%) were called active. About 18% were inconclusive and are not listed. No stated cut-off is given here; in the data, active means normalized growth mostly below about 0.91 (no sharp cut-off); inconclusive means no clear call, values can overlap the other calls; inactive means mostly above about 0.92. Some of the results follow.

Experiment: chemical genetic growth profiling, strain panel (AID 1159580);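 further: tested at 20 µM; growth read once vehicle control cultures reached saturation at 30 °C; 1 = growth at the plate median or of vehicle wells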
Conditions: growth OD

Measured: normalized growth

CC(C)CC(N(C)C)C1(c2ccc(Cl)cc2)CCC1 (configuration not stated)
inactive: S. cerevisiae deletion strains, locus YJR075W, strain HOC1, stronger effect = lower value 0.995 | S. cerevisiae deletion strains, locus YKL009W, strain mrt4, stronger effect = lower value 1.03 | S. cerevisiae deletion strains, locus YKL068W, stronger effect = lower value 1.01 | S. cerevisiae deletion strains, locus YKL085W, strain MDH1 (second series), stronger effect = lower value 1.01 | S. cerevisiae deletion strains, locus YKL085W, strain MDH1, stronger effect = lower value 1.01 | S. cerevisiae deletion strains, locus YKL160W, strain elf1, stronger effect = lower value 1.02 | S. cerevisiae deletion strains, locus YKL190W, strain CNB1, stronger effect = lower value 0.997 | S. cerevisiae deletion strains, locus YKR001C, strain vps1, stronger effect = lower value 1.02 | S. cerevisiae deletion strains, locus YKR026C, strain gcn3, stronger effect = lower value 1.01 | S. cerevisiae deletion strains, locus YKR091W, strain srl3, stronger effect = lower value 1.01 | S. cerevisiae deletion strains, locus YLL001W, strain dnm1, stronger effect = lower value 1.01 | S. cerevisiae deletion strains, locus YLL026W, stronger effect = lower value 1.01 | S. cerevisiae deletion strains, locus YLL041C, strain sdh2, stronger effect = lower value 1 | S. cerevisiae deletion strains, locus YLR027C, strain aat2, stronger effect = lower value 1.02 | S. cerevisiae deletion strains, locus YLR039C, strain RIC1, stronger effect = lower value 1.13 | S. cerevisiae deletion strains, locus YLR058C, strain SHM2, stronger effect = lower value 1.01 | S. cerevisiae deletion strains, locus YLR102C, strain apc9, stronger effect = lower value 1.01 | S. cerevisiae deletion strains, locus YLR113W, strain HOG1, stronger effect = lower value 0.995 | S. cerevisiae deletion strains, locus YLR221C, strain rsa3, stronger effect = lower value 0.994 | S. cerevisiae deletion strains, locus YLR258W, strain gsy2, stronger effect = lower value 1 | S. cerevisiae deletion strains, locus YLR262C, strain YPT6 (second series), stronger effect = lower value 1.05 | S. cerevisiae deletion strains, locus YLR262C, strain YPT6, stronger effect = lower value 1.11 | S. cerevisiae deletion strains, locus YLR268W, strain sec22, stronger effect = lower value 1.02 | S. cerevisiae deletion strains, locus YLR320W, strain mms22, stronger effect = lower value 0.989 | S. cerevisiae deletion strains, locus YLR330W, strain CHS5, stronger effect = lower value 1 | S. cerevisiae deletion strains, locus YLR342W, strain FKS1 (second series), stronger effect = lower value 1.01 | S. cerevisiae deletion strains, locus YLR342W, strain FKS1, stronger effect = lower value 1.01 | S. cerevisiae deletion strains, locus YLR357W, strain rsc2, stronger effect = lower value 1.01 | S. cerevisiae deletion strains, locus YLR370C, strain arc18, stronger effect = lower value 1.01 | S. cerevisiae deletion strains, locus YLR371W, strain rom2, stronger effect = lower value 1.01 | S. cerevisiae deletion strains, locus YLR384C, strain iki3, stronger effect = lower value 1.02 | S. cerevisiae deletion strains, locus YLR418C, strain cdc73, stronger effect = lower value 1.05 | S. cerevisiae deletion strains, locus YML016C, strain PPZ1, stronger effect = lower value 1.02 | S. cerevisiae deletion strains, locus YML032C, strain rad52, stronger effect = lower value 1.02 | S. cerevisiae deletion strains, locus YML120C, strain ndi1, stronger effect = lower value 1.01 | S. cerevisiae deletion strains, locus YML124C, strain tub3, stronger effect = lower value 1.01 | S. cerevisiae deletion strains, locus YMR058W, strain fet3, stronger effect = lower value 1.01 | S. cerevisiae deletion strains, locus YMR078C, strain ctf18, stronger effect = lower value 1.02 | S. cerevisiae deletion strains, locus YMR125W, strain sto1, stronger effect = lower value 0.979 | S. cerevisiae deletion strains, locus YMR129W, stronger effect = lower value 1.01 | S. cerevisiae deletion strains, locus YMR205C, strain PFK2, stronger effect = lower value 1.01 | S. cerevisiae deletion strains, locus YMR223W, strain ubp8, stronger effect = lower value 1.01 | S. cerevisiae deletion strains, locus YMR231W, strain pep5, stronger effect = lower value 0.989 | S. cerevisiae deletion strains, locus YMR263W, strain SAP30, stronger effect = lower value 0.999 | S. cerevisiae deletion strains, locus YMR307W, strain GAS1, stronger effect = lower value 1.01 | S. cerevisiae deletion strains, locus YNL067W, strain RPL9B, stronger effect = lower value 0.992 | S. cerevisiae deletion strains, locus YNL071W, strain lat1, stronger effect = lower value 1.01 | S. cerevisiae deletion strains, locus YNL128W, strain TEP1, stronger effect = lower value 0.987 | S. cerevisiae deletion strains, locus YNL153C, strain GIM3, stronger effect = lower value 1.01 | S. cerevisiae deletion strains, locus YNL183C, strain NPR1, stronger effect = lower value 0.972 | S. cerevisiae deletion strains, locus YNL209W, strain ssb2, stronger effect = lower value 0.996 | S. cerevisiae deletion strains, locus YNL233W, strain BNI4, stronger effect = lower value 1.01 | S. cerevisiae deletion strains, locus YNL248C, strain rpa49, stronger effect = lower value 0.997 | S. cerevisiae deletion strains, locus YNL250W, strain rad50, stronger effect = lower value 1 | S. cerevisiae deletion strains, locus YNL271C, strain bni1, stronger effect = lower value 1.02 | S. cerevisiae deletion strains, locus YNL298W, strain CLA4, stronger effect = lower value 1.02 | S. cerevisiae deletion strains, locus YNL307C, strain MCK1, stronger effect = lower value 1.03 | S. cerevisiae deletion strains, locus YNL322C, strain KRE1 (second series), stronger effect = lower value 1 | S. cerevisiae deletion strains, locus YNL322C, strain KRE1, stronger effect = lower value 1 | S. cerevisiae deletion strains, locus YNR049C, strain mso1, stronger effect = lower value 0.996 | S. cerevisiae deletion strains, locus YNR052C, strain pop2, stronger effect = lower value 1.01 | S. cerevisiae deletion strains, locus YOL006C, strain TOP1, stronger effect = lower value 1.03 | S. cerevisiae deletion strains, locus YOL012C, strain htz1 0.875 | S. cerevisiae deletion strains, locus YOL147C, strain pex11, stronger effect = lower value 1 | S. cerevisiae deletion strains, locus YOR001W, strain rrp6, stronger effect = lower value 1.02 | S. cerevisiae deletion strains, locus YOR061W, strain CKA2, stronger effect = lower value 1.01 | S. cerevisiae deletion strains, locus YOR069W, strain VPS5, stronger effect = lower value 0.992 | S. cerevisiae deletion strains, locus YOR070C, strain gyp1, stronger effect = lower value 0.997 | S. cerevisiae deletion strains, locus YOR080W, strain dia2, stronger effect = lower value 1.01 | S. cerevisiae deletion strains, locus YOR083W, strain WHI5, stronger effect = lower value 1 | S. cerevisiae deletion strains, locus YOR106W, strain vam3, stronger effect = lower value 1.03 | S. cerevisiae deletion strains, locus YOR136W, strain idh2, stronger effect = lower value 1.02 | S. cerevisiae deletion strains, locus YOR144C, strain elg1, stronger effect = lower value 1.02 | S. cerevisiae deletion strains, locus YOR184W, strain ser1, stronger effect = lower value 1.03 | S. cerevisiae deletion strains, locus YOR231W, strain MKK1, stronger effect = lower value 1.03 | S. cerevisiae deletion strains, locus YOR265W, strain rbl2, stronger effect = lower value 1.02 | S. cerevisiae deletion strains, locus YOR270C, strain vph1, stronger effect = lower value 0.991 | S. cerevisiae deletion strains, locus YOR290C, strain snf2, stronger effect = lower value 0.99 | S. cerevisiae deletion strains, locus YOR316C, strain cot1, stronger effect = lower value 1.01 | S. cerevisiae deletion strains, locus YPL051W, strain arl3, stronger effect = lower value 0.997 | S. cerevisiae deletion strains, locus YPL055C, strain LGE1, stronger effect = lower value 0.999 | S. cerevisiae deletion strains, locus YPL078C, strain atp4, stronger effect = lower value 1.02 | S. cerevisiae deletion strains, locus YPL106C, strain sse1, stronger effect = lower value 0.988 | S. cerevisiae deletion strains, locus YPL240C, strain hsp82, stronger effect = lower value 1.02 | S. cerevisiae deletion strains, locus YPL241C, strain CIN2, stronger effect = lower value 0.995 | S. cerevisiae deletion strains, locus YPL256C, strain CLN2, stronger effect = lower value 1.01 | S. cerevisiae deletion strains, locus YPR119W, strain clb2, stronger effect = lower value 1.01 | S. cerevisiae deletion strains, locus YPR141C, strain kar3, stronger effect = lower value 1.01 | S. cerevisiae deletion strains, locus YPR163C, strain tif3, stronger effect = lower value 1.02 | S. cerevisiae deletion strains, locus YPR167C, strain met16, stronger effect = lower value 1.02 | S. cerevisiae deletion strains, strain wtn01, stronger effect = lower value 1.03 | S. cerevisiae strains, strain wild type, stronger effect = lower value 0.98
